The results in this text go back to PubChem BioAssay (Tox21).

A short description of assay [1]: Nuclear factor erythroid 2-related factor 2/antioxidant responsive element (Nrf2/ARE) small molecule agonists: qHTS cell viability counter screen in human keratinocytes (AID 1919968; active means well fitted curve in the direction sought with a large enough effect in the repeat runs; an effect the other way counts as inactive or inconclusive; further: nearly all actives have a fitted effect of over 55% in size). Summed up: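 HaCaT ARE reporter line, 1,500 cells/well; 5 h settle, 37 C/5% CO2; cpd in DMSO pinned; 23 h exposure; CellTiter-Fluor, 1 h; fluorescence.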
In general terms: Quantitative high-throughput screening tests each substance at several concentrations.

The nature of assay [2]: Nuclear factor erythroid 2-related factor 2/antioxidant responsive element (Nrf2/ARE) small molecule agonists: luciferase reporter gene qHTS assay in human keratinocytes (AID 1919969). Further: nearly all actives have a fitted effect of over 35% in size. In general terms: A reporter such as luciferase makes a cellular process visible.
Assay [3] deals with Gonadotropin-releasing hormone receptor (Homo sapiens) (UniProt P30968). Briefly: Human gonadotropin-releasing hormone receptor (GnRHR) small molecule agonists, calcium flux assay in GnRHR-HEK293 cells (AID 1920063). Further: nearly all actives have a fitted effect of over 35% in size. Summed up:
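GnRHR-HEK293, 1500 cells/well, 18 h 37 C/5% CO2; Ca dye 1 h 37 C; cpd pinned (DMSO), agonist mode; kinetic FL 480/540, 3 min, 1 s reads; 15 conc, n=3.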
Background: A change in cytosolic calcium serves as a functional read-out for many receptors and channels.

Assay [4] addresses KiSS-1 receptor (Homo sapiens) (UniProt Q969F8). Briefly: Human kisspeptin (KISS1R) small molecule agonists, calcium flux assay in KISS1R-HEK293 cells (AID 1920064; active means well fitted curve in the direction sought with a large enough effect in the repeat runs; an effect the other way counts as inactive or inconclusive). Summed up: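 Stable human KISS1R HEK293 line; 18 h plating, 37 C/5% CO2; calcium dye 1 h 37 C; compound pin transfer; kinetic fluorescence Ex/Em 480/540, 3 min.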
Assay [5] is described as follows: G protein-coupled receptor (GPCR) small molecule agonists, calcium flux assay: HEK293 wild type cell line counter screen (AID 1920065). A digest of the protocol: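 Kinetic fluorescence at Ex/Em 480/540, recorded every second over 3 min, served as the read-out after compound addition. Each compound was tested at 15 concentrations in triplicate on cells pre-loaded with calcium dye for 1 h.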

The nature of assay [6]: p53 small molecule agonists, cell-based qHTS assay with human liver microsomes (AID 1963577).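 Further: p53 response element beta-lactamase reporter cells with liver microsomes plus NADPH.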 Summed up: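 With metabolic activation: human liver microsomes (0.5 mg/mL final) plus NADPH (0.5 mg/mL final) added alongside compounds to p53RE-bla cells; 16 h 37 C exposure; beta-lactamase read by LiveBLAzer fluorescence.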
Assay [7] is described as follows: p53 small molecule agonists, cell-based qHTS assay with rat liver microsomes (AID 1963578). Summed up: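 Metabolic activation by rat liver microsomes and NADPH, each 0.5 mg/mL final, added right after compounds to p53RE-bla reporter cells (4,000/well, plated 5 h earlier). 16 h at 37 C, then LiveBLAzer substrate for 2 h at room temperature in the dark; fluorescence read-out.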

Assay [8] can be described thus: p53 small molecule agonists, cell-based qHTS assay with human liver microsomes: qHTS cell viability counter screen (AID 1963579). Further: nearly all actives have a fitted effect of over 45% in size. A digest of the protocol: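 Metabolic activation used human liver microsomes and NADPH, both 0.5 mg/mL final, over 16 hours at 37 C on p53RE-bla cells (4,000/well). Cytotoxicity measured by CellTiter-Glo luminescence, 30 min at room temperature.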

Assay [9] is described as follows: p53 small molecule agonists, cell-based qHTS assay with rat liver microsomes: qHTS cell viability counter screen (AID 1963580). Further: nearly all actives have a fitted effect of over 45% in size. A digest of the protocol: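 p53RE-bla HCT-116 cells (4,000/well) rested 5 h at 37 C, then given Tox21 compounds in DMSO with rat liver microsomes (0.5 mg/mL final) plus NADPH (0.5 mg/mL final) for 16 h at 37 C. Viability read by CellTiter-Glo luminescence after 30 min at room temperature.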

A short description of assay [10]: p53 small molecule agonists, cell-based qHTS assay: qHTS cell viability counter screen (AID 1963581). Further: nearly all actives have a fitted effect of over 45% in size. A digest of the protocol: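 HCT-116 p53RE-bla cells, 4,000/well, plated 5 h before compound pin transfer; 16 h at 37 C; bla substrate 2 h RT; then CellTiter-Glo, 30 min RT, luminescence.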
The nature of assay [11]: p53 small molecule agonists, cell-based qHTS assay (AID 1963582; active means well fitted activation curve with a large enough effect in the signal ratio in the repeat runs, not every such curve was filed as active; the % refers to the signal ratio). Summed up:
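Reporter line: p53RE-bla. Pre-incubation 5 h, 37 C, 5% CO2; compound (DMSO, pin tool) 16 h, 37 C; B/G FRET substrate 2 h RT; fluorescence intensity read.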

For assay [12], the target named is Muscarinic acetylcholine receptor M1 (Homo sapiens) (UniProt P11229). Briefly: Cholinergic receptor muscarinic 1 (CHRM1) small molecule antagonists, cell-based qHTS assay (AID 1963588). Further: nearly all actives have a fitted effect of over 40% in size. Further: potency means the concentration at half of the fitted maximal effect. Summed up: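 CHRM1-CHO calcium-flux assay, antagonist mode. Cells were seeded 18 h, dye-loaded 1 h at 37 C and given compound for 5 min at RT, then acetylcholine was added at 50nM. FDSS fluorescence was read 3 min; 15 concentrations, three runs.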
Chain of Muscarinic acetylcholine receptor M1 (Homo sapiens) (P11229 whole entry, looked up): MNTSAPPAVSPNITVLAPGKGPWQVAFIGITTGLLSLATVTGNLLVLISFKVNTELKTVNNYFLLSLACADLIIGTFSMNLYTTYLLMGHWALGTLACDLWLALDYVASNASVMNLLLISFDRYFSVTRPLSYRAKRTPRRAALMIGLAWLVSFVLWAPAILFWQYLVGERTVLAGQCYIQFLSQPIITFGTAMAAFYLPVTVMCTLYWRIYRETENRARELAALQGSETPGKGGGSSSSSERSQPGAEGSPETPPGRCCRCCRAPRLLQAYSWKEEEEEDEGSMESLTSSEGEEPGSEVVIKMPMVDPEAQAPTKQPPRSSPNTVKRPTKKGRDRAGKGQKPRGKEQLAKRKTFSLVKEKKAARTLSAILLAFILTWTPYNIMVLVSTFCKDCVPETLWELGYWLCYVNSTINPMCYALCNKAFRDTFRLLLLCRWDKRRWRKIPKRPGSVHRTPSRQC

The target is the same in assay [13]. Briefly: Cholinergic receptor muscarinic 1 (CHRM1) small molecule agonists, cell-based qHTS assay (AID 1963589). Further: nearly all actives have a fitted effect of over 35% in size. Summed up:
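Human M1 in stable CHO line; 18 h plating, 1 h dye load 37 C; cpd added (agonist mode); Ca2+ fluorescence kinetic read, 1 s intervals; 15 conc, 3 runs.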

Assay [14] in a line: cAMP Responsive Elements (CRE) small molecule agonists, cell-based qHTS assay (AID 1963590). A digest of the protocol:
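HEK 293T CRE-bla, 2,000 cells/well, 18 h preincubation 37 C/5% CO2; cpds (DMSO) pinned, 3 h; LiveBLAzer B/G FRET substrate, 2 h RT.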

Assay [15] concerns the target Beta-2 adrenergic receptor (Homo sapiens) (UniProt P07550). Nature of the assay: Adrenergic beta2 receptor (ADRB2) small molecule antagonists, cell-based qHTS assay (AID 1963592). Further: series mostly up to about 92 µM; nearly all actives have a fitted effect of over 50% in size. A digest of the protocol: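 Cells (CHO, stable ADRB2 overexpression) incubated 18-20hr at 37C; compounds added from DMSO; agonist mix (1nM isoproterenol, 100uM IBMX, 25uM Ro-20-1724) added; 0.5hr RT; d2-cAMP and anti-cAMP-cryptate added; 1hr RT; 665/615 nm read.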

Assay [16] has as its target D(2) dopamine receptor (Homo sapiens) (UniProt P14416). Nature of the assay: Dopamine D2 receptor (DRD2) small molecule agonists, cell-based qHTS assay (AID 1963594). Further: nearly all actives have a fitted effect of over 35% in size. A digest of the protocol:
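HEK293 cells stably expressing DRD2 were cultured 24 h at 37 C, then given Ro20-1724 (0.1 mM final) and compounds for 10 min at room temperature. NKH477 (200nM) was then added for 30 min. cAMP was read by HTRF.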

Assay [17] shares this target. Nature of the assay: Dopamine D2 receptor (DRD2) small molecule antagonists, cell-based qHTS assay (AID 1963595; active means well fitted inhibition curve with a large enough effect in the signal ratio in the repeat runs, with a control signal flat; the % refers to the signal ratio; further: potency means the concentration at half of the fitted maximal effect). Summed up:
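Human DRD2 antagonist qHTS measuring cAMP by HTRF. The cells are exposed to compound for 10 min, then to NKH477 (200 nM) and quinpirole (12 nM) for 30 min at RT, with Ro20-1724 (0.1 mM) present throughout.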

A short description of assay [18]: cAMP Responsive Elements (CRE) small molecule antagonists, cell-based qHTS assay (AID 1963591; active means well fitted inhibition curve with a large enough effect in the signal ratio in the repeat runs, not every such curve was filed as active; the % refers to the signal ratio). A digest of the protocol:
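Beta-lactamase reporter read by FRET substrate (LiveBLAzer B/G) after 2 h at room temperature. CRE-bla HEK293T cells had received compound plus 0.25 uM (final) NKH477 for 3 h at 37 °C.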

For assay [19], the target named is Beta-2 adrenergic receptor (Homo sapiens) (UniProt P07550). Nature of the assay: Adrenergic beta2 receptor (ADRB2) small molecule agonists, cell-based qHTS assay (AID 1963593).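 Further: CHO cells stably overexpressing human ADRB2.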 Summed up:
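CHO cells stably over-expressing ADRB2 were plated overnight at 37C, then dosed with compounds plus a stimulation mix containing 100uM IBMX and 25uM Ro-20-1724 for 0.5hr at room temperature. cAMP was measured by HTRF competition, 1hr.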

Assay [20] addresses 5-hydroxytryptamine receptor 2A (Homo sapiens) (UniProt P28223). Briefly: 5-hydroxytryptamine receptor 2A (HTR2A) small molecule agonists, cell-based qHTS assay (AID 1963587). Further: nearly all actives have a fitted effect of over 30% in size. Summed up:
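HTR2A-CHO cells, plated 18 h at 37 C/5% CO2, dye-loaded 1 h at 37 C; compounds in DMSO added by pin tool (agonist mode). Intracellular calcium flux read as kinetic fluorescence on FDSS over 2 min at 1 s intervals.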

A number with no mark means an inactive call. Records with an inconclusive call do not appear. Activity calls are given as the source filed them. Unless noted, the call rests on the fitted dose curve.
On the % scale 0 is the no-effect control and ±100 the full control effect.

Chain of KiSS-1 receptor (Homo sapiens) (Q969F8 whole entry, looked up): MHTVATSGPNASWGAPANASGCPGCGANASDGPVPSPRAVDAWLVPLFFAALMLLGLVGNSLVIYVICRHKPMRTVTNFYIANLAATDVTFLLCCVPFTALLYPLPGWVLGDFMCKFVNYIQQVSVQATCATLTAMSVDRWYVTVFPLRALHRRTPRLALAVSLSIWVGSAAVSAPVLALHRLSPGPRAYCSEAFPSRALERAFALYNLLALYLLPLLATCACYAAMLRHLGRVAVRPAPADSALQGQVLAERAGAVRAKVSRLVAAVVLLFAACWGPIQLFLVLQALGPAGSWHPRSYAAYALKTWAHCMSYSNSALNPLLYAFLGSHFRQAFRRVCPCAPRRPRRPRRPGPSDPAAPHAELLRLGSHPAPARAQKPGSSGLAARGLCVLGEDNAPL
Chain of Gonadotropin-releasing hormone receptor (Homo sapiens) (P30968 whole entry, looked up): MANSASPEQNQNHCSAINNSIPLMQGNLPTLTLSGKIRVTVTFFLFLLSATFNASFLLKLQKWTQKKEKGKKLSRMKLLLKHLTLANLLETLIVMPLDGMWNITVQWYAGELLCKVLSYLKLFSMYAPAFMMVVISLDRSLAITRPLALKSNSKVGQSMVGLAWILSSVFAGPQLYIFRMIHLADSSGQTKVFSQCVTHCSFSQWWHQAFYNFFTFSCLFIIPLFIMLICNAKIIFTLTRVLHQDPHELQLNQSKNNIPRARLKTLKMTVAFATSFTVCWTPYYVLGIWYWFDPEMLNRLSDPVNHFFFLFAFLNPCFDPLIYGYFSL
Chain of D(2) dopamine receptor (Homo sapiens) (P14416 whole entry, looked up): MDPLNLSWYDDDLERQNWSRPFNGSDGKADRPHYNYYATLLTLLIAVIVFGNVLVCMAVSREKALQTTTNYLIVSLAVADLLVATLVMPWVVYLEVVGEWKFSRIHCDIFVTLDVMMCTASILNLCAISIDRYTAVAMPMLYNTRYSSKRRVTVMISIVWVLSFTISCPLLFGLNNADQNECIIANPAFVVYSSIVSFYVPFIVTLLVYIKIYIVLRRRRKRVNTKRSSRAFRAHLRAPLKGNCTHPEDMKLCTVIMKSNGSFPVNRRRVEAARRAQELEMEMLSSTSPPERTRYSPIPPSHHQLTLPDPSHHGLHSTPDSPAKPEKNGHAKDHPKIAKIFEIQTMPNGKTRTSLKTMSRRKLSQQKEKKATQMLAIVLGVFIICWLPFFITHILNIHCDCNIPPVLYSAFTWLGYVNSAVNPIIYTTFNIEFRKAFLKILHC
Chain of Beta-2 adrenergic receptor (Homo sapiens) (P07550 whole entry, looked up): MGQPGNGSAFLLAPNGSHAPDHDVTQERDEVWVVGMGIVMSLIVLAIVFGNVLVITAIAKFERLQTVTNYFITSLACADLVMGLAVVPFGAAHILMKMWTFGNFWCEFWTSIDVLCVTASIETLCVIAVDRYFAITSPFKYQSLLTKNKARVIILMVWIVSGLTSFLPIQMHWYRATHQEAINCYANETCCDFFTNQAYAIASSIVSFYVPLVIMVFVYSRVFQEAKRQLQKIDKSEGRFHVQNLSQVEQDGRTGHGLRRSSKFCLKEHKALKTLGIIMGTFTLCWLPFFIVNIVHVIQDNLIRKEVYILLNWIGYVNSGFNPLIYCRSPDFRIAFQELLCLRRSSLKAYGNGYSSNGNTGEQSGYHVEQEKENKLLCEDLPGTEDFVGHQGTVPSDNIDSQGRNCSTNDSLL
Chain of 5-hydroxytryptamine receptor 2A (Homo sapiens) (P28223 whole entry, looked up): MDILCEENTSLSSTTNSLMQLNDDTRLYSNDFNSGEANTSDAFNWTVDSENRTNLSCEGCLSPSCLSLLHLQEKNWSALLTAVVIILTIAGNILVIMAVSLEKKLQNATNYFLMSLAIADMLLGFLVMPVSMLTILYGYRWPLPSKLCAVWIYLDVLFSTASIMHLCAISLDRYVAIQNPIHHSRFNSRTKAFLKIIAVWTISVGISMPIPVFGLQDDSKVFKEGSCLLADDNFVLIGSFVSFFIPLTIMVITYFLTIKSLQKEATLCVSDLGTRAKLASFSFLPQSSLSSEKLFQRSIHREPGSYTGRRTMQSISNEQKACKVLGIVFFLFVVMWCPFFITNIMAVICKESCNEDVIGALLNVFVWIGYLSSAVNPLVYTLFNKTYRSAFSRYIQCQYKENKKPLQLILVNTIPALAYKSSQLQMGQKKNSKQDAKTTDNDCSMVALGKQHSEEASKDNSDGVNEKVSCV

On to `COC(=O)NN`, for which the Potency entry in assay [1], in [2], in [3], in [6], in assay [7] and in assay [8] was “inactive” each time. Further, the Potency result in assay [9], in [10], in assay [11], in [12], in assay [13] and in assay [14] was “inactive” each time. The Potency result in assay [15], in [16] and in assay [17] was “inactive” each time. In addition, the result in assay [4] and in assay [5] was inactive.
As to `CCCCCCCCCCCCCCCCCC(=O)OCCCCCCCCCCCCCC(C)C`, the Potency result in [1], in assay [2], in assay [3], in assay [6], in assay [7] and in assay [8] was “inactive” in each case. Also, the Potency entry in assay [9], in assay [10], in assay [11], in assay [12], in [13] and in [14] was “inactive” throughout. Further, the Potency entry in [18] and in assay [16] was “inactive” each time. Moreover, the result in assay [4] and in assay [5] was inactive.
Take `CCCCCc1ccc(N)cc1`: the Potency result in assay [1], in assay [2], in [3], in [6], in assay [7] and in assay [8] was “inactive” throughout. Besides, the Potency result in assay [9], in assay [10], in assay [11], in assay [13], in assay [18] and in assay [15] was “inactive” each time. Further, the Potency entry in [19], in assay [16] and in assay [17] was “inactive” in each case. Further, the outcome in assay [4] and in assay [5] was inactive.
Take `CC(C)=CC(=O)C=C(C)C`: the Potency result in assay [1], in assay [2], in assay [3], in assay [6], in assay [7] and in assay [8] was “inactive” each time. The Potency result in assay [9], in assay [10], in [11], in [20], in assay [12] and in assay [13] was “inactive” in each case. For the same molecule, the Potency result in assay [14], in assay [18], in assay [15], in assay [19] and in assay [16] was “inactive” each time. For the same molecule, the outcome in assay [4] and in assay [5] was inactive.
Regarding `CCCCNc1c(C(=O)OCC)c(C)nc2c1cnn2CC`, the Potency result in [1], in [2], in [3], in assay [6], in assay [7] and in [8] was “inactive” throughout. The Potency result in [9], in assay [10], in assay [11], in assay [12], in [13] and in assay [15] was “inactive” in each case. The Potency entry in assay [19], in [16] and in assay [17] was “inactive” in each case. Besides, the result in assay [4] and in assay [5] was inactive.
Take `CCN1CCN(c2cc(-c3ccc(F)cc3)c3c(n2)CCCCCC3)CC1`: the activity change, negative = cytotoxicity in [1] was -1.5% [at 19 µM]; in assay [8] it was 11.2% [at 13.5 µM]; in assay [9] it was 0.85% [at 13.5 µM]; in assay [10], 1.98% [at 13.5 µM]. Also, the activity, positive = activation in [2] is -2.3% [at 19 µM]. Besides, the activity change in assay [3] was 17.8% [at 11.8 µM, hits give high values]. The activation in assay [4] was 8.32% [at 15.8 µM]; in assay [5] it was -0.133% [at 11.8 µM]; in [6], -0.562% [at 13.5 µM]; in assay [7], -1.02% [at 13.6 µM]; in assay [11] it was -0.331% [at 13.5 µM]; in assay [20], -5.11% [at 15.9 µM]. For the same molecule, the activation is 2.2% [at 15.8 µM] in [13] and 0.689% [at 19 µM] in assay [14]. Further, in [12], the Potency is 31.7 nM (active). Also, the activity change, negative = inhibition was 1.59% [at 18.9 µM] in [18] and -12.5% [at 19 µM] in assay [15].
Take `Cc1nc2n(c(=O)c1CCN1CCC(C(=O)c3ccc(F)cc3)CC1)CCS2`: the Potency entry in assay [1], in assay [2], in assay [3], in assay [6], in [7] and in assay [8] was “inactive” in each case. Moreover, the Potency entry in [9], in [10], in assay [11], in assay [13], in assay [14] and in assay [18] was “inactive” in each case. Also, the Potency result in [15], in assay [19] and in assay [16] was “inactive” throughout. The outcome in [4] and in assay [5] was inactive. The Potency in assay [17] is 66.8 nM (active).
